Data taken from PubChem BioAssay (NCATS).
Inconclusive results are not listed. Active and inactive are the calls of the source. Calls come from the whole dose curve; as a rule, active = well fitted curve in the direction sought with a large enough effect; inconclusive = small, poorly fitted or top-dose-only effect, or another doubt; inactive = no such curve, though single readings can be large; an effect the other way counts as inactive or inconclusive.

How the values were obtained:
[1] = MultiTox-Fluor Cytotoxicity Assay - LYMP1-001 - Dead Cells (AID 946)
Method in brief: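 LYMP1-001 lymphoblastoid cells (2500/well) treated 16 h at 37 C. Dead-cell protease cleavage of bis-AAF-R110 read at Ex/Em 485/520. Normalized to DMSO and 15 uM tetraoctylammonium bromide; AC50 from Hill fits.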

[2] = Cell Viability - LYMP1-002 - Assay at 16 hr (AID 948)
Method in brief: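 Acute cytotoxicity is scored as a concentration-dependent fall in intracellular ATP in a human lymphoblastoid line (LYMP1-002) after 16 hr compound exposure at 37 C, measured by luciferase luminescence.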

[3] = MultiTox-Fluor Cytotoxicity Assay - LYMP1-002 - Live Cells (AID 955)
Method in brief: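 After 16 h compound exposure at 37 C, live LYMP1-002 lymphoblastoid cells (2500/well) were quantified by cleavage of cell-permeant GF-AFC substrate, read at 405/510 nm after 60 min. Concentration-response fitted with Hill equation for AC50.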

[4] = MultiTox-Fluor Cytotoxicity Assay - LYMP1-003 - Dead Cells (AID 961); note: nearly all actives have a fitted effect of over 70% in size
Method in brief: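 LYMP1-003 human lymphoblastoid cells (2500/well) exposed to compound 16 h at 37 C in complete medium; dead-cell protease read with bis-AAF-R110 fluorescence (Ex/Em 485/520) after 60 min at room temperature. Normalized to DMSO and 15 uM tetraoctylammonium bromide; AC50 from Hill fit.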

[5] = MultiTox-Fluor Cytotoxicity Assay - LYMP1-003 - Live Cells (AID 962);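 note: cytotoxic hits lower the live-cell protease signal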
Method in brief: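 Live-cell protease activity (GF-AFC substrate, 405/510 nm, 60 min at room temperature) after 16 h, 37 C compound exposure of human lymphoblastoid LYMP1-003 cells; concentration-response fitted to the Hill equation for AC50.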

[6] = Cell Viability - LYMP1-003 - Assay at 24 hr (AID 963)
Method in brief: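 Concentration-response qHTS: ATP loss measured by CellTiter-Glo luminescence after 24 h compound exposure at 37 C. Cells were LYMP1-003 human lymphoblastoid, 2500 per well. AC50 derived via standard Hill equation modeling.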

[7] = Cell Viability - LYMP1-003 - Assay at 40 hr (AID 964); note: series mostly up to about 92 µM; nearly all actives have a fitted effect of over 60% in size
Method in brief: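 Viability is taken as cellular ATP, read by CellTiter-Glo luminescence after 40 h of compound exposure at 37 C. Cells: human lymphoblastoid line LYMP1-003 at 2500/well; AC50 values derived by Hill-equation fitting of concentration-response data.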

[8] = Cell Viability - LYMP2-003 (AID 965);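 note: cells exposed to compounds for 24 h before reading; nearly all actives have a fitted effect of over 50% in size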
Method in brief: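 Acute cytotoxicity is scored as a concentration-dependent drop in intracellular ATP, measured by luciferase luminescence in human lymphoblastoid cells treated for 24 hours at 37 C. AC50 values derive from Hill-equation modelling.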

[9] = Cell Viability - LYMP2-004 (AID 966); note: nearly all actives have a fitted effect of over 65% in size
Method in brief: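 AC50 values come from Hill modelling of concentration-dependent loss of intracellular ATP, measured by CellTiter-Glo luminescence. Human LYMP2-004 lymphoblastoid cells (2500/well) were exposed to compound for 24 h at 37 C.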

[10] = Cell Viability - LYMP2-005 (AID 967); note: series mostly up to about 92 µM
Method in brief: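 qHTS viability screen in LYMP2-005 cells: 24 h at 37 C with compound, ATP luminescence via CellTiter-Glo, AC50 from Hill curves.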

[11] = Cell Viability - LYMP2-009 (AID 968); note: series mostly up to about 92 µM; nearly all actives have a fitted effect of over 55% in size
[12] = Cell Viability - LYMP2-011 (AID 969); note: nearly all actives have a fitted effect of over 60% in size
Method in brief: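 Cytotoxicity qHTS with ATP content as read-out: lymphoblastoid cells (2500/well) exposed to compound for 24 h at 37 C, then luciferase luminescence measured. Concentration-response data fitted with the standard Hill equation to give AC50.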

[13] = Cell Viability - LYMP2-013 (AID 970); note: series mostly up to about 92 µM; nearly all actives have a fitted effect of over 55% in size
Method in brief: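 qHTS cytotoxicity: ATP-dependent luminescence (CellTiter-Glo, 30 min room temperature) read after 24 h compound exposure at 37 C of 2500 LYMP2-013 lymphoblastoid cells per well. Concentration-response fitted with Hill equation to give AC50.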

[14] = Cell Viability - LYMP2-015 (AID 971); note: nearly all actives have a fitted effect of over 55% in size
Method in brief: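 Cytotoxicity readout: decrease in intracellular ATP (CellTiter-Glo luminescence) in 2500 LYMP2-015 lymphoblastoid cells/well after 24 h compound exposure at 37 C. Concentration-response data fitted with the standard Hill equation to give AC50.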

[15] = Cell Viability - LYMP2-017 (AID 972); note: series mostly up to about 92 µM; nearly all actives have a fitted effect of over 55% in size
Method in brief: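 CellTiter-Glo luminescence (cellular ATP, 30 min RT) measured cytotoxicity after 24 hr compound treatment at 37 C. Cells were a human lymphoblastoid line, LYMP2-017, plated at 2500/well and incubated 5 hr first; concentration-response fitted with Hill equation for AC50.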

[16] = Cell Viability - LYMP2-019 (AID 973); note: nearly all actives have a fitted effect of over 55% in size
Method in brief: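 AC50 values come from Hill-equation fits of luminescent intracellular ATP (CellTiter-Glo, 30 min, room temperature) following 24 h compound exposure at 37 C. Cells: LYMP2-019 lymphoblastoid line, 2500 per well, in complete culture medium.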

[17] = Cell Viability - LYMP2-021 (AID 974); note: nearly all actives have a fitted effect of over 55% in size
Method in brief: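 AC50 values come from Hill-equation fits to CellTiter-Glo luminescence (ATP content), read after 24 hour compound exposure at 37 C of 2500 LYMP2-021 lymphoblastoid cells/well; tetraoctylammonium bromide as positive control.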

[18] = Cell Viability - LYMP2-023 (AID 975)
Method in brief: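 Intracellular ATP, read by CellTiter-Glo luminescence, reports viability after 24 hr compound exposure at 37 C. 2500 lymphoblastoid cells/well (LYMP2-023) seeded 5 hr beforehand; Hill fits give AC50; positive control tetraoctylammonium bromide.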

[19] = MultiTox-Fluor Cytotoxicity Assay - LYMP1-001 - Live Cells (AID 947)
[20] = MultiTox-Fluor Cytotoxicity Assay - LYMP1-002 - Dead Cells (AID 960); note: nearly all actives have a fitted effect of over 60% in size
Method in brief: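 Dead-cell fluorescence (Ex/Em 485/520) after 16 h compound exposure at 37 C of LYMP1-002 lymphoblastoid cells in complete medium; AC50 by Hill equation, with data scaled between DMSO and 15 uM tetraoctylammonium bromide.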

Measured: Potency

COc1ccc(N=[N+]([O-])c2ccc(OC)cc2)cc1
inactive: [1] | [2] | [3] | [4] | [5] | [6] | [7] | [8] | [9] | [10] | [11] | [12] | [13] | [14] | [15] | [16] | [17] | [18]

Fc1ccccc1
inactive: [1] | [19] | [20] | [4] | [5] | [6] | [7] | [8] | [9] | [10] | [11] | [12] | [13] | [14] | [15] | [16] | [17] | [18]

CC(C)N=C=NC(C)C
inactive: [1] | [19] | [3] | [4] | [5] | [6] | [7] | [8] | [9] | [10] | [11] | [12] | [13] | [14] | [15] | [16] | [17] | [18]

CCCCC(CC)COCC1CO1 (stereo not given)
inactive: [1] | [19] | [3] | [4] | [5] | [6] | [7] | [8] | [9] | [11] | [12] | [13] | [14] | [15] | [16] | [17] | [18]

CC(C)C=O
inactive: [1] | [3] | [20] | [4] | [5] | [6] | [7] | [8] | [9] | [10] | [11] | [12] | [13] | [14] | [15] | [16] | [17] | [18]

C=C(C)C(N)=O
inactive: [1] | [3] | [20] | [4] | [5] | [6] | [7] | [8] | [9] | [10] | [11] | [12] | [13] | [14] | [15] | [16] | [17] | [18]

CN(C)c1cccc(O)c1
inactive: [1] | [19] | [20] | [4] | [5] | [6] | [7] | [8] | [9] | [10] | [11] | [12] | [13] | [14] | [15] | [16] | [18]

Cc1cc([N+](=O)[O-])ccc1N
inactive: [1] | [2] | [3] | [4] | [5] | [6] | [7] | [8] | [9] | [10] | [11] | [12] | [13] | [14] | [15] | [16] | [17] | [18]

Cc1cc(C)cc(N)c1
inactive: [1] | [2] | [20] | [4] | [5] | [6] | [7] | [8] | [9] | [10] | [11] | [12] | [13] | [14] | [15] | [16] | [18]

O=C(O)c1cccc(Cl)c1Cl
inactive: [1] | [2] | [3] | [20] | [4] | [5] | [6] | [7] | [8] | [9] | [10] | [11] | [12] | [13] | [14] | [15] | [16] | [17] | [18]

CCCCCCCCN
inactive: [19] | [2] | [3] | [20] | [4] | [5] | [6] | [7] | [8] | [9] | [10] | [11] | [12] | [13] | [14] | [15] | [16] | [17] | [18]

CC(=O)Nc1ccc(C)cc1
inactive: [1] | [19] | [20] | [4] | [5] | [6] | [7] | [8] | [9] | [11] | [12] | [13] | [14] | [15] | [16] | [18]

CN(C)CCCCl
inactive: [1] | [3] | [20] | [4] | [5] | [6] | [7] | [8] | [9] | [10] | [11] | [12] | [13] | [14] | [15] | [16] | [17] | [18]

Cc1ccc(C(C)(C)C)cc1
inactive: [1] | [2] | [3] | [20] | [4] | [5] | [6] | [7] | [8] | [9] | [10] | [11] | [12] | [13] | [14] | [15] | [16] | [17] | [18]

CC(=O)OC(C)=O
inactive: [1] | [2] | [3] | [20] | [4] | [5] | [6] | [7] | [8] | [9] | [10] | [11] | [12] | [13] | [14] | [15] | [16] | [17] | [18]

Nc1nc(CC(=O)O)cs1
inactive: [1] | [2] | [20] | [4] | [5] | [7] | [8] | [9] | [10] | [11] | [12] | [13] | [14] | [15] | [16] | [17] | [18]

C=Cc1ccccn1
inactive: [19] | [2] | [3] | [20] | [4] | [5] | [6] | [7] | [8] | [9] | [10] | [11] | [12] | [13] | [14] | [15] | [16] | [17] | [18]
